Measured values published in PubChem BioAssay AID2314 (National Center for Advancing Translational Sciences (NCATS), 2010).
Among all 300,000 compounds or so, about 37,000 (12%) were called active. Cut-off read from the data, not from the text of the source: active = max response mostly above about 13% (no sharp cut-off); inactive = mostly below about 14%. The list comes from a sample in which actives are over-represented; it also holds similar structures and randomly drawn compounds.

Assay: Cycloheximide Counterscreen for Small Molecule Inhibitors of Shiga Toxin; note: read at 38.3 µM for the half of the compounds with a filed dose; 0% is about no effect
Conditions: cell reporter, cycloheximide protein synthesis inhibition counterscreen; active compounds read high

Compound | max response
Cc1cc(C)nc(N/N=C/c2c(CO)cnc(C)c2O)n1 | -2.74% (inactive)
CCSCc1nc(N)nc(NCCc2ccccc2)n1 | 12.6% (inactive)
Cc1c(NC(=O)Nc2cccc([N+](=O)[O-])c2)c(=O)n(-c2ccccc2)n1C | 3.26% (inactive)
O=C(CNC(=O)c1cc2c(s1)CCC2)Nc1ccccc1Br | 28.4% (active)
COc1ccc(C)cc1NC(=O)CSc1nc(SC)ns1 | 10.3% (inactive)
O=C(C1CC(=O)N(C2CCCCC2)C1)N1CCN(c2ccccc2)CC1 (stereo unspecified) | -1.46% (inactive)
O=C(/C=C/c1ccccc1[N+](=O)[O-])NCC1CCCO1 (stereo unspecified) | 10.2% (inactive)
O=C(NC1CCCC1)C(c1ccco1)N(C(=O)c1ccco1)c1ccc(F)cc1 (stereo unspecified) | -3.92% (inactive)
CSCCC(=O)N1CCCC(CNC(=O)c2ccccc2Cl)C1 (stereo unspecified) | -3.24% (inactive)
CCN(Cc1ccncc1)C(=O)CCc1ccccc1 | -2.09% (inactive)
CC[n+]1cc(C)ccc1/C=C/c1ccc(N(C)C)cc1 | 12.8% (inactive)
COc1ccc(/C=C2\SC(=O)N(CCC(=O)NC3CCS(=O)(=O)C3)C2=O)cc1 (stereo unspecified) | 27.8% (active)
Cc1ccc(C(=O)N2CCCCCC2)cc1Br | 10.4% (inactive)
O=C(CCC(=O)Nc1ccccc1)N/N=C/c1ccccc1F | 25.1% (active)
Cc1ccc(SCC(=O)NNC(=O)c2ccc(S(C)(=O)=O)cc2)cc1 | 5.01% (inactive)
COc1cccc(NC(=S)NCc2ccco2)c1 | 18.2% (active)
Clc1cccc(Cl)c1Cn1nnc(-c2cccs2)n1 | 1.15% (inactive)
O=C(Nc1ccc(Br)cn1)c1ccc([N+](=O)[O-])cc1Cl | 51.7% (active)
O=C1N(Cc2ccc3c(c2)OCO3)c2ccccc2C1(O)c1c[nH]c2ccccc12 (stereo unspecified) | -2.27% (inactive)
Cc1ccc(C(=O)OCc2nc(N)nc(Nc3ccccc3C)n2)cc1 | -0.878% (inactive)
Cc1cc(=O)[nH]c(SCC(=O)N2c3ccccc3CC2C)n1 (stereo unspecified) | 1.01% (inactive)
Cc1cc(C)c([N+](=O)[O-])cc1-c1ccc(/C=N/NC(=O)c2nonc2N)o1 | 8.92% (inactive)
O=C(Nc1cccc(Cl)c1N1CCOCC1)c1ccc2c(c1)OCCO2 | 19.9% (inactive)
O=C(Nc1nnc(SCc2ccc(Cl)cc2Cl)s1)C1COc2ccccc2O1 (stereo unspecified) | -3.01% (inactive)

Compound | max response
CC(=O)Oc1cc2c(C(=O)NCCN3CCOCC3)c(C)oc2c2ccccc12 | 23.5% (active)
Cc1cc(NC(=O)c2ccc(F)cc2)ccc1NC(=O)c1ccco1 | 9.36% (inactive)
COC(=O)C1=C(C)N(c2ccc(C)cc2)/C(=C/c2ccc(O)cc2)C1=O | -3.37% (inactive)
C#CCOc1ccc(/C=C2/C(=O)NN(c3ccccc3)C2=O)cc1OC | -3.05% (inactive)
Cc1ccc(Cn2nnc3c(=O)[nH]c(C4CCN(S(=O)(=O)/C=C/c5ccccc5)CC4)nc32)cc1 | -2.92% (inactive)
CCCOc1ccc(/C(O)=C2/C(=O)C(=O)N(CCN(C)C)C2c2ccc(OC)c(OC)c2)cc1 (stereo unspecified) | 5.75% (inactive)
CCOC(=O)c1ccc(NC(=O)CNC(=O)c2ccco2)cc1 | -0.716% (inactive)
CNC(=O)c1ccc(NC(=O)c2cccc(C(F)(F)F)c2)cc1 | 8.58% (inactive)
Cc1csc(NC(=O)CN2CCCCCC2)n1 | 2.46% (inactive)
O=C1CC(c2ccccc2)=NN1c1ccc([N+](=O)[O-])cc1 | 17.2% (active)
Cc1nc(NC(=O)C23CCC(C)(C(=O)O2)C3(C)C)sc1C (stereo unspecified) | -1.47% (inactive)
CCCC1=Nc2cc(C(=O)NCc3ccco3)ccc2Sc2ccccc21 | 12.1% (inactive)
CN(Cc1cccs1)C(=O)Cc1c[nH]c2ccccc12 | 18.3% (active)
COc1cc2c(cc1OC)C(c1ccccc1Br)NC(=O)C2 (stereo unspecified) | 2.36% (inactive)
CCOc1ccc(N2C(=O)CC(N(CCc3ccc(OC)c(OC)c3)C(=S)Nc3ccccc3)C2=O)cc1 (stereo unspecified) | 8.04% (inactive)
O=C(NCCN1CCOCC1)Nc1cccc(Cl)c1 | 20.1% (inactive)
O=C(O)c1ccc(NC(=O)c2ccc(COc3ccc(Cl)cc3)o2)cc1 | 2.26% (inactive)
COc1ccc(OC)c(-c2c(=O)n(OCc3ccccc3Br)c3ccccc3[n+]2[O-])c1 | -4.9% (inactive)
NC(=O)C1CCN(CC(O)CSc2ccc(F)cc2)CC1 (stereo unspecified) | -5.01% (inactive)
CC(Sc1nnc(-c2ccccc2F)n1C1CC1)C(N)=O (stereo unspecified) | -2.7% (inactive)
O=c1c2c(nc3nc[nH]n13)CCC2 | -2.72% (inactive)
Cc1cc(C)cc(C(=O)NCCN2CCOCC2)c1 | -3.62% (inactive)
COc1ccc([N+](=O)[O-])cc1N(CC(=O)Nc1ccccc1C(=O)N1CCOCC1)S(C)(=O)=O | -2.31% (inactive)
Cc1cccc(NC(=O)c2ccccc2NC(=O)C(C)(C)C)n1 | -4.22% (inactive)

Compound | max response
CC1CCN(C2=NC(=O)/C(=C/c3ccc(O)cc3)S2)CC1 | 31.9% (active)
CC(C)N1CCc2c(sc(NC(=O)Cc3ccccc3)c2C#N)C1 | 1.8% (inactive)
OCCN1CCN(C(=S)c2ccc(-c3ccccc3)cc2)CC1 | -2.28% (inactive)
Cc1ccc(N2CCN(c3ccc(C)cc3)C2c2ccccn2)cc1 | 21.8% (active)
COc1ccc2c(c1)c(C(=O)N/N=C/c1cccs1)c(C)n2C | -3.51% (inactive)
O=C(COc1ccc2c(C(F)(F)F)cc(=O)oc2c1)Nc1ccc2c(c1)OCCO2 | 5.22% (inactive)
Cc1ccc(Cn2c(C)nc3c(c2=O)c2nc4ccccc4nc2n3Cc2ccco2)cc1 | 15.8% (active)
Cc1sc2ncn(CC(=O)NCCN(C)C)c(=O)c2c1S(=O)(=O)N1CCC(C)CC1 | 7.86% (inactive)
Cc1c(C(=O)NC(=S)NCc2cccnc2)oc2ccccc12 | 6.33% (inactive)
Cc1ccc(CNCc2ccc3c(c2)OCO3)c(C)c1 | 0.612% (inactive)
Oc1c(C=Nc2cccc3nsnc23)ccc2ccccc12 | 16.7% (active)
CN1CCN(CC(=O)Nc2sc3c(c2C#N)CCC(C(C)(C)C)C3)CC1 (stereo unspecified) | -3.82% (inactive)
COc1cccc(OCc2cc(C(=O)N3CCN(C(=O)c4ccco4)CC3)no2)c1 | 44.9% (active)
CCc1ccccc1NC(=O)CN(c1ccc(OC)cc1OC)S(=O)(=O)c1ccccc1[N+](=O)[O-] | 10.7% (inactive)
COc1ccc(N2CCN(S(=O)(=O)c3ccc4c(c3)NC(=O)C(C)C(=O)N4)CC2)cc1 (stereo unspecified) | -1.38% (inactive)
CC(C)c1ccc(C(=O)NCCCc2ccccc2)cc1 | 46.9% (active)
Cc1ccc(CN(Cc2cccnc2)C(=S)Nc2cccc(Cl)c2C)cc1 | 9.59% (inactive)
O=C(NCCCN1CCOCC1)c1ccc(N2CCCC2)c([N+](=O)[O-])c1 | 1.3% (inactive)
COC(C(=O)Nc1ccc(C(C)=O)cc1)c1ccccc1 (stereo unspecified) | -2.94% (inactive)
c1cncc(-c2nnc3n2C2(CCCCC2)Cc2ccccc2-3)c1 | -1.12% (inactive)
O=C(Nc1cccc2ccccc12)N1CCN(Cc2ccc3c(c2)OCO3)CC1 | -0.788% (inactive)
CC1Cc2ccccc2N1C(=O)CSc1nnc(C2CC2)n1C (stereo unspecified) | -2.64% (inactive)
N#Cc1ccc(-c2nc3cc(C#N)c(C#N)cc3nc2-c2ccccc2)cc1C#N | 18.4% (inactive)
C=CCn1c(-c2ccccc2OCC)n[nH]c1=S | 5.03% (inactive)

Compound | max response
O=C(c1cc(-c2cccc(O)c2)on1)N1CCc2ccccc2C1 | 7.88% (inactive)
CCOc1cc(N2CCOCC2)c(OCC)cc1NC(=O)c1ccc(C)s1 | -4.86% (inactive)
CC(=O)Oc1cccc(N2C(=O)CC(Nc3ccc(N4CCOCC4)cc3)C2=O)c1 (stereo unspecified) | 49% (active)
O=C(CN1C(=O)S/C(=C\c2ccccc2Cl)C1=O)NC1C=CS(=O)(=O)C1 (stereo unspecified) | 1% (inactive)
CCOc1ccc(C(=O)Nc2cc(OC)ccc2OC)cc1 | -3.82% (inactive)
COc1cccc(N(CC(=O)NC2CCCC2)C(=O)Cn2nnc(-c3ccc(C)o3)n2)c1 | -3.92% (inactive)
COc1ccc(-n2cnnc2SCC(=O)Nc2cccc(S(N)(=O)=O)c2)cc1 | -5.17% (inactive)
O=C(/C=N/O)Nc1ccccc1 | -2.41% (inactive)
CCOC(=O)c1ccc(N=C2SC(C(=O)NC)CC(=O)N2CCc2ccccc2)cc1 (stereo unspecified) | 1.86% (inactive)
COc1ccc(OCc2cc(C(=O)N3CCCC3)no2)c2ccccc12 | 65.1% (active)
O=C(CNC(=O)[C@@H]1Cc2ccccc2CN1)NC1CCCCC1 | 1.46% (inactive)
CN(C)/C=C(/C(=O)c1ccc(Cl)c(Cl)c1)c1nnnn1-c1ccccc1 | 0.0457% (inactive)
O=C(COCc1cc(-c2ccc3c(c2)OCO3)on1)N1CCN(c2cccc(Cl)c2)CC1 | -2.82% (inactive)
Cc1cc(C)cc(Oc2c(C(F)(F)F)oc3cc(OCC(=O)O)ccc3c2=O)c1 | -1.36% (inactive)
O=C(Nc1cccc(NC(=O)c2ccc(Br)cc2)c1)c1ccccc1 | 2.45% (inactive)
CC(C)NC(=O)C(c1ccc(F)cc1)N(C(=O)CCC(=O)Nc1ccccn1)c1ccccc1F (stereo unspecified) | -2.11% (inactive)
COc1ccc(C(=O)Nc2ccccc2C(=O)NCc2ccco2)cc1 | -2.2% (inactive)
C=CCN(c1ccccc1C(=O)NCC(=O)OCC)S(=O)(=O)c1ccc(C)cc1 | -3.9% (inactive)
CN1CCN(c2ccc(NC(=O)c3ccc4c(c3)OCCO4)cc2Cl)CC1 | 39.3% (active)
OCCNc1nc(Nc2ccc(Cl)c(Cl)c2)nc2ccccc12 | 10.5% (active)
N#Cc1ccc(N2Cc3ccccc3/C2=N/C(=O)Nc2ccc(Cl)cc2)cc1 | 15% (inactive)
O=C(COc1ccccc1)NCCc1nc2ccccc2[nH]1 | -4.17% (inactive)
CCCCNS(=O)(=O)c1ccc2nc(SCC(=O)Nc3cc(C)cc(C)c3)[nH]c2c1 | -6.32% (inactive)
CC(C)(C)c1ccc(C(=O)NCCC(=O)NCc2ccco2)cc1 | 6.14% (inactive)
